This note sets out measurements from PubChem BioAssay (Tox21).

Activity calls are given as the source filed them. Calls come from the whole dose curve; as a rule, active = well fitted curve in the direction sought with a large enough effect in the repeat runs; inconclusive = weak or mixed curves; inactive = flat fitted curve, though single readings scatter.

The assay is described as follows: qHTS assay to test for compound auto fluorescence at 590 nm (red) in HEK293 cell free culture (AID 720683). Conditions: cell-free medium autofluorescence, Ex540/Em590 red; series mostly up to 91.3 µM. The method in brief:
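Cell-free wells of DMEM with 10% FBS received compound, and intrinsic fluorescence was read at excitation/emission 540/590 nm. Values expressed as equivalence to Rose Bengal sodium.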
In the case of `Cc1c(Cl)c(=O)oc2cc(OP(=O)(OCCCl)OCCCl)ccc12`, the outcome was inactive.
For the compound `O=S(=O)(c1ccc(Cl)cc1)c1ccc(Cl)cc1`, the compound was called inactive.
With `N#C/C=C/C#N` the entry was “inactive”; with `O=C(CCl)C(Cl)Cl`, “inactive”; with `C=CCC1=C(C)C(OC(=O)C2C(C=C(C)C)C2(C)C)CC1=O` (stereo not given), “inactive”.
Consider `O=C/C(Cl)=C(/Cl)C(=O)O`, for which the compound was classed as inactive.
With `Clc1ccc(C(c2ccccc2Cl)C(Cl)(Cl)Cl)cc1` (stereo not given) the entry was “inactive”; with `Oc1ccc(C2(c3ccc(O)cc3)c3ccccc3-c3ccccc32)cc1`, “inactive”.
With `CC(=O)O[C@H]1CC[C@@]2(C)C(=CC[C@@H]3[C@@H]2CC[C@]2(C)C(=O)CC[C@@H]32)C1` the entry was “inactive”; with `CC(C)C1CCC(Cc2ccc(Cl)cc2)C1(O)Cn1cncn1` (stereo not given), “inactive”.
With `O=C(O)COc1nc(Cl)c(Cl)cc1Cl` the entry was “inactive”; with `CC(C)[C@H](C(=O)O[C@H](C#N)c1cccc(Oc2ccccc2)c1)c1ccc(Cl)cc1`, “inactive”.
For `CCCOCC(=Nc1ccc(Cl)cc1C(F)(F)F)n1ccnc1`, the compound was called inactive.
The value for `CCCN(CC)CC1COC2(CCC(C(C)(C)C)CC2)O1` (stereo not given) was “inactive”.
With `C[C@@H]1CC[C@@]2(OC1)O[C@H]1[C@@H](O)[C@H]3[C@@H]4CC[C@H]5C[C@@H](O[C@@H]6O[C@H](CO)[C@H](O[C@@H]7O[C@H](CO)[C@@H](O)[C@H](O[C@@H]8OC[C@@H](O)[C@H](O)[C@H]8O)[C@H]7O[C@@H]7O[C@H](CO)[C@@H](O)[C@H](O[C@@H]8O[C@H](CO)[C@@H](O)[C@H](O)[C@H]8O)[C@H]7O)[C@H](O)[C@H]6O)[C@H](O)C[C@]5(C)[C@H]4CC[C@]3(C)[C@H]1[C@@H]2C`, the compound was classed as inactive.
